Compound activity from PubChem.
HepG2 tox – counter-screen for TGF-b inhibitors: cytotoxicity in HepG2 cells. HepG2 CAGA-GFP viability, ATP luminescence, 18 h. Potency, µM (series often up to 46.1 µM), for inactives: at the highest dose activity change, negative = cytotoxicity, actives largely listed as cytotoxic. actives 0.76% (n = 410,000). AID 588856
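CellTiter-Glo luminescence gave cytotoxicity after 18 hours at 37 degrees C. The cells were HepG2 CAGA-GFP in 1% FBS DMEM, stimulated with 500 pg/mL TGF-beta after compound addition. %Activity was normalised to no-cell wells (complete cell-killing) and DMSO (no toxicity), and curves were fitted and classified.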
TGFb SMAD3 inh – inhibitors of TGF-b signaling. Potency, µM (top dose mostly 46.1 µM), inactives show at the top dose activity, negative = inhibition, hits mostly inhibitors. AID 588855. actives 1.2% (n = 410,000). HepG2 CAGA-GFP TGF-b/SMAD3 reporter, GFP fluorescence, 18 h; TGF-beta stimulated, 500 pg/mL final; further: on the % scale 0 is the no-effect control and ±100 the full control effect; nearly all actives have a fitted effect of over 65% in size
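HEPG2 CAGA-GFP cells (1000/well, DMEM with 1% FBS) were pre-incubated 2 h at 37 degrees C, given compound by pin tool, then stimulated with TGF-beta at 500 pg/mL final for 18 h before per-cell GFP fluorescence imaging.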
ATXN viability – viability counter-screen for ATXN expression inhibitors; S2 cells (HEK-293 line with an ATXN2-luciferase reporter) viability, CellTiter-Fluor protease fluorescence, 24 h; Potency, µM (titrated, usually from 56.7 µM), actives largely listed as cytotoxic; actives 0.49% (n = 400,000); AID 651635; further: nearly all actives have a fitted effect of over 40% in size
ATXN2 expr inh – ATXN2 expression inhibition; HEK-293 ATXN2-luciferase reporter, luminescence, 24 h; Potency, µM (highest dose often 57 µM), for the others: at the top dose activity change, negative = inhibition, most hits filed as inhibitors; actives 0.72% (n = 360,000); further: on the % scale 0 is the no-effect control and ±100 the full control effect; nearly all actives have a fitted effect of over 55% in size
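qHTS (up to 57 uM final) was run with 24 h compound exposure of reporter cells at 37 °C. Each well was multiplexed: SteadyGlo luminescence measured ATXN2-luciferase expression after a fluorogenic Gly-Phe-AFC viability readout (25 uM final).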
KB-V1 MDR tox – KB-V1 MDR subline cytotoxicity. KB-V1 MDR cells viability, CellTiter-Glo, 72 h. Potency, µM (highest dose often 46.1 µM), usual class: cytotoxic. actives 3.4% (n = 400,000); further: on the % scale 0 is the no-effect control and ±100 the full control effect; nearly all actives have a fitted effect of over 60% in size
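Cytotoxicity via CellTiter-Glo luminescence after 72 h compound exposure at 37 degrees C. Cells: drug-selected KB-V1 line, DMEM phenol-red free plus 10% FBS. Compounds tested at multiple concentrations; normalized data fitted to concentration-effect curves.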
KB-3-1 cytotox – kills parental KB-3-1 adenocarcinoma cells; KB-3-1 viability, CellTiter-Glo ATP luminescence, 72 h; Potency, µM (top dose mostly 46.1 µM), most hits filed as cytotoxic; actives 1.4% (n = 400,000); AID 1347075; further: on the % scale 0 is the no-effect control and ±100 the full control effect; nearly all actives have a fitted effect of over 60% in size
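Parental KB-3-1 adenocarcinoma cells in phenol-red-free DMEM with 10% FBS were pin-treated with compounds at several concentrations, incubated 72 h at 37 °C, and viability read by CellTiter-Glo luminescence; concentration-effect curves were fitted after normalization.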
The depositor's hits bear a star; ! = not confirmed by another sample. An excerpt weighted towards active compounds, which were near 5.9% of everything screened. The call rests on the fitted dose curve; in most records, active means well fitted curve in the direction sought with a large enough effect; inconclusive means small, poorly fitted or top-dose-only effect, or another doubt; inactive means no such curve, though single readings can be large; an effect the other way counts as inactive or inconclusive. Potency means the concentration at half of the fitted maximal effect.

What do the screens show for `CC(C)C[C@@H](CN1CCC[C@@H]1CN1C(=S)NC[C@@H]1Cc1ccc(O)cc1)N1C[C@H](Cc2ccc(O)cc2)N(CCc2ccccc2)C1=S`?
HepG2 tox: -64.8%; TGFb SMAD3 inh: 12.6µM*; ATXN viability: 28.2µM*; ATXN2 expr inh: -23.0%; KB-V1 MDR tox: inconclusive; KB-3-1 cytotox: inactive

How did CCc1nc(SCC(=O)Nc2ccccc2OC)c2c(C)c(C)sc2n1 do in these assays?
HepG2 tox: -11.9%; TGFb SMAD3 inh: -11.1%; ATXN viability: inactive; ATXN2 expr inh: -22.3%; KB-V1 MDR tox: 9.2µM*; KB-3-1 cytotox: inactive

What do the screens show for `COc1cc(/C=C/[N+](=O)[O-])ccc1OCc1cccc(C(=O)O)c1`?
HepG2 tox: -39.6%; TGFb SMAD3 inh: inconclusive; ATXN viability: inconclusive; ATXN2 expr inh: 28.2µM*; KB-V1 MDR tox: inactive; KB-3-1 cytotox: inactive

Results for Cc1ccc2nc(NC(=O)CCNS(=O)(=O)c3cccs3)sc2c1 ?
HepG2 tox: -12.2%; TGFb SMAD3 inh: -2.8%; ATXN viability: inconclusive; ATXN2 expr inh: -28.4%; KB-V1 MDR tox: inconclusive; KB-3-1 cytotox: inactive

Results for Cc1ccccc1C(=O)N1CC/C(=N\OS(=O)(=O)O)c2ccc(Cl)cc21 ?
ATXN viability: inactive; ATXN2 expr inh: -1.9%

What do the screens show for `CCCOc1ccc(CNC(=O)CCCn2nc(C)c3sc4ccccc4c3c2=O)cc1`?
HepG2 tox: 7.9%; TGFb SMAD3 inh: 18.7%; KB-V1 MDR tox: inactive; KB-3-1 cytotox: inactive

How did COc1ccc(Nc2c3c(nc4ccccc24)CCC3)c(OC)c1 do in these assays?
HepG2 tox: -32.5%; TGFb SMAD3 inh: inconclusive; ATXN viability: inactive; ATXN2 expr inh: -32.6%; KB-V1 MDR tox: 4.11µM*; KB-3-1 cytotox: 20.6µM*

How did Cc1cc(-n2cnc3c(=O)[nH]cnc32)ccc1N do in these assays?
HepG2 tox: 4.7%; TGFb SMAD3 inh: -7.7%; ATXN viability: inactive; KB-V1 MDR tox: inactive; KB-3-1 cytotox: inactive

Results for O=C(Nc1cccc(S(=O)(=O)N2CCCCC2)c1)c1ccc(OCC2CCCO2)cc1 (stereo not given) ?
HepG2 tox: -3.1%; TGFb SMAD3 inh: 1.9%; ATXN2 expr inh: -11.0%; KB-V1 MDR tox: 8.2µM*; KB-3-1 cytotox: inactive

Results for Cc1cc(NCc2ccccn2)n2ncc(-c3ccc(Cl)cc3)c2n1 ?
HepG2 tox: -48.7%; TGFb SMAD3 inh: 11.2µM*; ATXN viability: inconclusive; ATXN2 expr inh: -14.1%; KB-V1 MDR tox: inconclusive; KB-3-1 cytotox: inactive

How did CC1CCN(S(=O)(=O)c2ccc(NC(=O)Cn3nnc(-c4ccccc4)n3)cc2)CC1 do in these assays?
HepG2 tox: -70.7%; TGFb SMAD3 inh: inconclusive; ATXN viability: inactive; ATXN2 expr inh: -33.1%; KB-V1 MDR tox: 14.6µM*; KB-3-1 cytotox: inconclusive

How did COc1ccc(-c2oc3ncn4nc(Cc5ccccc5)nc4c3c2-c2ccc(OC)cc2)cc1 do in these assays?
HepG2 tox: -22.8%; TGFb SMAD3 inh: -9.0%; ATXN viability: inactive; ATXN2 expr inh: -7.4%; KB-V1 MDR tox: 3.66µM*; KB-3-1 cytotox: inactive

Results for O=[N+]([O-])c1c(Nc2ccccc2O)ccc2nonc12 ?
HepG2 tox: 2.1%; TGFb SMAD3 inh: -19.8%; ATXN viability: inconclusive; ATXN2 expr inh: -15.9%; KB-V1 MDR tox: inactive; KB-3-1 cytotox: inactive

How did Cc1ccc(CNCc2c(C(=O)O)n(Cc3ccccc3C)c3cc(C)ccc23)cc1 do in these assays?
HepG2 tox: 10.1%; TGFb SMAD3 inh: 3.1%; ATXN viability: inactive; ATXN2 expr inh: 0.5%; KB-V1 MDR tox: inactive; KB-3-1 cytotox: inconclusive

How did CCCCn1c(CCC(=O)O)nc2c1c(=O)[nH]c(=O)n2CCC do in these assays?
HepG2 tox: -2.7%; TGFb SMAD3 inh: 0.7%; ATXN viability: inactive; ATXN2 expr inh: -10.1%; KB-V1 MDR tox: inactive; KB-3-1 cytotox: inactive

Results for Cc1sc2ncnc(NCCN3CCOCC3)c2c1C ?
HepG2 tox: 7.9%; TGFb SMAD3 inh: -17.5%; ATXN viability: inactive; ATXN2 expr inh: -14.6%; KB-V1 MDR tox: 16.4µM*; KB-3-1 cytotox: inactive

How did Cc1ccc2nc(NC(=O)CCNS(=O)(=O)c3ccc(Br)s3)sc2c1 do in these assays?
HepG2 tox: -35.5%; TGFb SMAD3 inh: inconclusive; ATXN viability: inconclusive; ATXN2 expr inh: -27.4%; KB-V1 MDR tox: 18.4µM*; KB-3-1 cytotox: inactive

What do the screens show for `OC(c1cc(F)cc(Cl)c1)c1ncc(-c2ccc3ccccc3c2)[nH]1` (stereo not given)?
HepG2 tox: -106.2%; TGFb SMAD3 inh: 17.8µM*; ATXN viability: inconclusive; ATXN2 expr inh: -36.2%; KB-V1 MDR tox: inactive; KB-3-1 cytotox: inactive

What do the screens show for `O=C(Nc1nnc(CSCc2ccc(F)cc2)s1)c1cccc([N+](=O)[O-])c1`?
HepG2 tox: -3.2%; TGFb SMAD3 inh: -22.7%; ATXN viability: inactive; ATXN2 expr inh: -8.5%; KB-V1 MDR tox: 4.61µM*; KB-3-1 cytotox: inconclusive

How did COCCCNC(=O)C1CCC(Cn2c(=O)c3sccc3n(C)c2=O)CC1 (stereo not given) do in these assays?
HepG2 tox: 2.3%; TGFb SMAD3 inh: 20.6%; ATXN viability: inactive; ATXN2 expr inh: 1.7%; KB-V1 MDR tox: inactive; KB-3-1 cytotox: inactive

Results for CCOc1ccc(-c2nn(-c3ccccc3)cc2C2NC(=O)NC(C)=C2C(=O)OC(C)C)cc1C (stereo not given) ?
HepG2 tox: -15.4%; TGFb SMAD3 inh: inconclusive; ATXN viability: inactive; ATXN2 expr inh: -36.2%; KB-V1 MDR tox: inactive; KB-3-1 cytotox: inactive

How did Cc1oc2ccc(O)c(CN3CCOCC3)c2c1C(=O)Nc1cccc(C(F)(F)F)c1 do in these assays?
HepG2 tox: -23.3%; TGFb SMAD3 inh: -2.0%; ATXN viability: inactive; ATXN2 expr inh: -11.7%; KB-V1 MDR tox: inactive; KB-3-1 cytotox: inactive

What do the screens show for `Cc1ccc(S(=O)(=O)Nc2ccc(Cl)cc2O)cc1`?
KB-V1 MDR tox: 20.6µM*; KB-3-1 cytotox: inconclusive

Results for Cc1cc(C(=O)N2CC=C(c3ccccc3)CC2)c2ccccc2n1 ?
HepG2 tox: -1.5%; TGFb SMAD3 inh: inconclusive; ATXN viability: inconclusive; ATXN2 expr inh: inconclusive; KB-V1 MDR tox: 1.46µM*; KB-3-1 cytotox: inconclusive

What do the screens show for `Cc1ccc(N2CCN(C(=O)c3cnn(-c4ccc(C)c(C)c4)c3C3CCNCC3)CC2)c(C)c1`?
HepG2 tox: -90.5%; TGFb SMAD3 inh: inconclusive; ATXN viability: inactive; ATXN2 expr inh: inconclusive; KB-V1 MDR tox: inactive; KB-3-1 cytotox: inconclusive
